# Measured values published in PubChem BioAssay.
# Values without a mark were called inactive. Activity calls are given as the source filed them. Cut-off read from the data, not from the text of the source, unless noted: active = inhibition above about 25%; inactive = the rest.
# How the values were obtained:
# [1] = target: Nuclear receptor coactivator 1 (Homo sapiens) (UniProt Q15788); experiment: SRC1 coactivator transcriptional activity inhibitors, confirmation, cell-based, luminescence, quadruplicate (AID 588820;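 active = mean inhibition above 46.68%, the untreated control wells mean plus 3 SD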;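 note: 0% = DMSO wells and 100% = gossypol 36 µM treated wells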); conditions: HEK293 GAL4-SRC1 luciferase reporter, at 3.6 µM, stronger effect = higher value
# Chain of Nuclear receptor coactivator 1 (Homo sapiens) (Q15788 whole entry, looked up, the tested form may be a part): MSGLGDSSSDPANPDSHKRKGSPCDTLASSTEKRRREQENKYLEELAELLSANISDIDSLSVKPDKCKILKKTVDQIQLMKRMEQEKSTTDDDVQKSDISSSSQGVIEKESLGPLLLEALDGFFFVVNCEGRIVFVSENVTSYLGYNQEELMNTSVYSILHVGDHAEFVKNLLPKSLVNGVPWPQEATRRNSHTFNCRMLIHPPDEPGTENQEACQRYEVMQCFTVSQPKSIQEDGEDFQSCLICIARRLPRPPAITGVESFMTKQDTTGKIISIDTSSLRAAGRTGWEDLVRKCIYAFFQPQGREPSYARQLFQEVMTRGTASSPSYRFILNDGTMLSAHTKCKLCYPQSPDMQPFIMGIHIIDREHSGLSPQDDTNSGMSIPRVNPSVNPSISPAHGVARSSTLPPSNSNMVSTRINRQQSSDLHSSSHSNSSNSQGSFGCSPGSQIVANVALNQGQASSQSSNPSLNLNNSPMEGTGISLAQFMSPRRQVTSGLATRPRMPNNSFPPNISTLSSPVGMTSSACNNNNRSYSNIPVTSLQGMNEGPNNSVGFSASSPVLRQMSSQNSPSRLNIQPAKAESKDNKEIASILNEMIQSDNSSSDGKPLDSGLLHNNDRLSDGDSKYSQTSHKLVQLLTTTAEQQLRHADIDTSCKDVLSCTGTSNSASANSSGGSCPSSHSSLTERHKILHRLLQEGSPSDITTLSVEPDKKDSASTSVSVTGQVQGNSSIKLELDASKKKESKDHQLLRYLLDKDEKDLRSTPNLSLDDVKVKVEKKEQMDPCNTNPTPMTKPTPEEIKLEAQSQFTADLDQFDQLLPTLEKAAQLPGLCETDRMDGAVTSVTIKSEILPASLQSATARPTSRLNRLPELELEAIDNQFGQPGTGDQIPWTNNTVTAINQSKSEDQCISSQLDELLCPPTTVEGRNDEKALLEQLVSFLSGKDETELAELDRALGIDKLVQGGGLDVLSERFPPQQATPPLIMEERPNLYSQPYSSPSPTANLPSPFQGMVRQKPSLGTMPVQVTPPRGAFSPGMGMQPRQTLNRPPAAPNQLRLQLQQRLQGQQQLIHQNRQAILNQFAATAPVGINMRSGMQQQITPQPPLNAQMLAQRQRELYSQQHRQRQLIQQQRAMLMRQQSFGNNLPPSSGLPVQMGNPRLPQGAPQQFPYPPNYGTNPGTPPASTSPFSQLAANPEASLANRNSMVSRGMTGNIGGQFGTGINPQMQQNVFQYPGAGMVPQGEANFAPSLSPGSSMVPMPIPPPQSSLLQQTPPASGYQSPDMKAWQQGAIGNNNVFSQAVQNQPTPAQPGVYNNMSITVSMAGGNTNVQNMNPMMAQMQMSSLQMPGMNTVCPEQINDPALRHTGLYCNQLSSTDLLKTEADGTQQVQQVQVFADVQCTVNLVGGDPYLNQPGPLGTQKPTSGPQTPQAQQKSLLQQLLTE
# [2] = VP16 transactivation inhibitors, counter-screen for SRC1 inhibitor project, cell-based, luminescence, high throughput (AID 588824); conditions: cell-based VP16 transactivation luciferase luminescence; at 3.6 µM; stronger effect = higher value
SMILES,inhibition [1],inhibition [2]
O=C1c2cccc(OCc3ccc(F)cc3)c2CCN1Cc1ccccc1,20.6%,13.6%
O=C(Nc1nc(-c2ccccn2)cs1)c1cccc(S(=O)(=O)N2CCOCC2)c1,25%,20%
Cc1nn(-c2ccccc2)c(N2CCCC2)c1/C=N/NC(=O)c1cc(-c2cccnc2)nc2ccccc12,-42.9%,-7.83%
CC(=O)N1CCc2c(sc(NC(=O)C3CCCN3S(=O)(=O)c3cccs3)c2C(N)=O)C1 (stereo not drawn),4.87%,-1.35%
COc1ccc(-n2cnc(N)c2C(=O)c2cccc([N+](=O)[O-])c2)cc1,38.1%,18.6%
Cc1ccc(OCCN2CCN(C(=O)CCC(=O)Nc3nnc(CC(C)C)s3)CC2)cc1,2.56%,11.8%
CCCC(=O)N1CCCC(c2cc(C(=O)Nc3ccccc3)no2)C1 (stereo not drawn),-49.1%,-30.6%
Cc1cc(C)c2nc(NNC(=O)c3ccc(S(=O)(=O)N4CC(C)CC(C)C4)cc3)sc2c1 (stereo not drawn),32.4%,30.2% (active)
Cc1nc(N=C(N)N)nc2ccccc12,2.65%,-11.1%
CN(C)C(=O)c1cccc(-c2cnc3cccnn23)c1,-7.49%,7.53%
COc1ccc(NC(=O)CCn2c(=S)[nH]c3ccccc3c2=O)cc1,2.22%,0.97%
CCOC1(OCC)OC(c2ccccc2)=C(C#N)C(C=Cc2ccccc2)C1(OCC)OCC (stereo not drawn),0.8%,4.67%
CC(C)(C)c1ccc(-c2cc(-c3ccccc3O)[nH]n2)cc1,-42.5%,-28.4%
Cc1cc(OCC(O)CN2CCc3ccccc3C2)cc(C(C)C)c1 (stereo not drawn),-16.6%,-6.97%
COc1ccc(CCNc2ncnc3c2[nH]c2cc(OC)c(OC)cc23)cc1OC,-33.2%,-14.5%
CCN(CC)c1ccc(/C=N/Nc2nc3ccccc3[nH]2)c(O)c1,-7.34%,3.82%
CCOCCOC(=O)c1[nH]c2c(c1C)C(=O)CC(c1cc(OC)c(OC)c(OC)c1)C2 (stereo not drawn),-15.9%,13.5%
c1ccc2c(c1)ccc1ncccc12,1.02%,6.62%
CCNc1nc(NC(C)(C)C)nc(N2CCCCC2)n1,8.01%,12.6%
CN1CCN(c2ccc(Cl)cc2NC(=O)CC2OC(=O)c3ccccc32)CC1 (stereo not drawn),-37.2%,-6.69%
OC(CN1CCN(c2cccc(Cl)c2)CC1)c1ccccc1 (stereo not drawn),-16.2%,-6.51%
CC(Oc1ccccc1)C(=O)N1CCC2(CC1)CC(=O)c1ccccc1O2 (stereo not drawn),5.89%,3.37%
O=C(O)CNC(=O)c1cccc(C(F)(F)F)c1,-9.63%,-6.05%

SMILES,inhibition [1],inhibition [2]
Cc1ccccc1CN1CCC(Oc2ccc(C(=O)NCc3ccccn3)cc2)CC1,-15.8%,8.1%
COc1ccc(S(=O)(=O)N(C)C[C@H]2Oc3c(NC(=O)Nc4c(C)noc4C)cccc3C(=O)N([C@H](C)CO)C[C@@H]2C)cc1,6.86%,9.48%
O=C(NC1CCCCC1)C(c1ccc(F)cc1)N(CCCN1CCOCC1)C(=O)c1ccc(CN2CCOCC2)o1 (stereo not drawn),-0.03%,3.53%
N#Cc1c(-c2ccccc2)c(C#N)c2nc3ccccc3n2c1N,15.8%,17.8%
COc1ccc(CN(CC(=O)NCc2ccccc2)C(=O)CCC(=O)Nc2cc(C)ccn2)cc1,-7.07%,0.36%
COc1ccc(CNC(=O)c2cc3c(C)nc4ccccc4c3o2)c(OC)c1,-5.62%,22.3%
COc1ccc(C2CC(c3ccc(Br)cc3)=NN2C(=O)CSC2=NCCS2)cc1 (stereo not drawn),7.19%,10.6%
CCN(C(=O)C(C)OC(=O)CCCNC(=O)c1ccc(Cl)cc1)c1ccccc1 (stereo not drawn),-2.16%,-2.69%
COc1ccc(NC(=O)NNC(=O)COc2ccc3ccccc3c2)cc1OC,14%,8.08%
Cc1ccccc1C(=O)Nc1cc(NC(=O)c2ccccc2C)cc(C(=O)O)c1,-14.1%,-11.4%
CCOC(=O)c1cc(C#N)c(SCC(=O)OC)[nH]c1=O,1.73%,-9.78%
CC1=C(C(=O)Nc2ccccc2C(=O)NCc2ccccc2)SCCO1,-7.53%,-4.09%
O=C(COc1ccc([N+](=O)[O-])cc1)Nc1ccccc1C(=O)NC1CC1,2.87%,-1.57%
CC1=C(C(=O)OC2CCCCC2)C(c2ccc(C)o2)C2=C(CC(C)(C)CC2=O)N1 (stereo not drawn),-5.08%,4.47%
CN(C(=O)COC(=O)c1ccc2[nH]c3c(c2c1)CCCC3)C1CCS(=O)(=O)C1 (stereo not drawn),-0.53%,-0.75%
CCCc1cc(=O)oc2cc(O[C@@H]3O[C@H](CO)[C@@H](O)[C@H](O)[C@H]3O)ccc12,-9.52%,-11.7%
Cc1ccc(S(=O)(=O)CC(CN2CCCCC2)N2CCCCC2)cc1 (stereo not drawn),4.8%,-1.35%
COc1ccccc1-c1cccc(-c2nc(C(=O)N3CCCCC3)cc3c2[C@H](CCO)N(S(=O)C(C)(C)C)C3)c1 (stereo partly drawn),-56.9%,-21.5%
CC(NC(=O)COC(=O)c1cccs1)c1ccccc1 (stereo not drawn),15.5%,13.6%
C=CCn1c(SCC(=O)Nc2ccccc2F)nc2ccccc2c1=O,2.78%,-1.24%
Cc1cnc(C(=O)Nc2cccc3cccnc23)cn1,-34.4%,-21.9%
CCOc1cc(C(=S)N2CCCCC2)ccc1OCC(=O)NCc1ccccc1,-15.9%,-12.5%
CN(Cc1ccccc1)C(=O)c1ccc(NC(=O)C2CCCN(C(=O)OC(C)(C)C)C2)cc1 (stereo not drawn),-1.28%,8.32%

SMILES,inhibition [1],inhibition [2]
Cc1nnc(N2CCCC(C(=O)NCc3ccc(OC(C)C)cc3)C2)c2nn(-c3ccccc3)c(C)c12 (stereo not drawn),-12.5%,-13.1%
Cc1cc2[nH]c(=O)c(=O)[nH]c2cc1S(=O)(=O)NC1CCC(C)CC1 (stereo not drawn),-3.97%,-2.19%
CCN1CCS/C1=C/C=C/C1=[N+](CC)CCS1,-22.7%,47% (active)
CC1=C(C(=O)OCc2ccccc2)C(c2ccsc2)C(C#N)=C(N)O1 (stereo not drawn),-1.74%,3.63%
COc1ccccc1CCC(=O)Nc1cccc(S(=O)(=O)N2CCCCCC2)c1,-1.96%,-7.85%
O=C(Nc1ccncc1)c1cccc(S(=O)(=O)N2CCc3ccccc32)c1,-21.8%,27.9% (active)
O=C(Nc1ccccc1)N1CCCN(c2ccc(C(F)(F)F)cn2)CC1,-0.62%,-2.54%
COc1ccc(NC(=O)C2CCN(c3cnccn3)CC2)cc1Cl,1.5%,1.48%
COCCOc1ccc(C(F)(F)F)cc1NC(=O)c1ccc(C(F)(F)F)cc1,6.49%,3.69%
COc1ccc(CN2CCN(C(=O)c3ccc(S(=O)(=O)N4CCCCCC4)cc3)CC2)cc1,-2.25%,25.6% (active)
C(=N\Nc1nc2ccccc2[nH]1)/c1ccc2ncccc2c1,-40.4%,-63.6%
Cc1ccc(S(=O)(=O)N2CCN(C(=O)c3ccc(S(=O)(=O)N4CCCC4)cc3)CC2)cc1,1.07%,9%
Cc1ccccc1-c1ccc(CN2C(C)C(=O)N(Cc3cn(Cc4ccco4)nn3)CCS2(=O)=O)cc1 (stereo not drawn),7.13%,6.95%
Cc1noc(C)c1COC(=O)CCN1c2ccccc2Sc2ccccc21,0.23%,-13.4%
COc1ccc(CCN(C)C(=O)c2cc(S(=O)(=O)N3CCCCC3)ccc2Cl)cc1OC,-9.24%,8.04%
O=C(Cc1ccsc1)N1CCN(S(=O)(=O)c2cc(C(F)(F)F)cc(C(F)(F)F)c2)CC1,-14.2%,0.11%
Nc1c(C(=O)c2ccccc2)sc2nsc(SCCN3CCCC3)c12,-0.71%,-2.2%
CC(=O)c1ccc(S(=O)(=O)N2CCN(CCOc3ccc(Br)cc3)CC2)cc1,2.32%,25.4% (active)
COc1ccccc1N1CCN(C(=O)C2CCN(S(=O)(=O)c3ccc4c(c3)CC(C)N4C(=O)C3CC3)CC2)CC1 (stereo not drawn),-15.8%,5.48%
C[C@H]1CN([C@@H](C)CO)C(=O)CCCn2nncc2CO[C@H]1CN(C)C(=O)C1CCCCC1,-19.8%,-11.3%
COc1ccc(-c2nc(N3CCOCC3)nc3n[nH]c(N)c23)cc1,5.53%,17.9%
c1ccc2c(c1)CCN(c1nc3cc4c(cc3s1)OCCO4)C2,-22.2%,2.93%
CN1c2ccccc2C2(C)CCCC3=Cc4cccc([N+](=O)[O-])c4OC312 (stereo not drawn),-8.43%,11.1%
